Hits are enriched below; roughly 17% of the tested compounds scored in any of these assays.
S2 tox = Viability Counterscreen for Primary qHTS for Inhibitors of ATXN expression; S2 cells (HEK-293 line with an ATXN2-luciferase reporter) viability, CellTiter-Fluor protease fluorescence, 24 h; Potency, µM (top dose mostly 56.7 µM), usual class: cytotoxic; hit rate 0.49% among 400,000; also: nearly all actives have a fitted effect of over 40% in size
HepG2 viability = qHTS for Inhibitors of TGF-b: Cytotox Counterscreen. HepG2 CAGA-GFP viability, ATP luminescence, 18 h. AID 588856, 2011. hit rate 0.76% among 410,000. Potency, µM (highest dose often 46.1 µM), for inactives: at the top dose activity change, negative = cytotoxicity, hits mostly cytotoxic
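HepG2 CAGA-GFP cells (1000/well, DMEM with 1% FBS) received compound, then TGF-beta at 500 pg/mL final, and were incubated 18 hours at 37 degrees C. Viability was read by CellTiter-Glo luminescence. Media-only wells were set as complete cell-killing and DMSO as no toxicity.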
TGFb inhibitor = qHTS for Inhibitors of TGF-b | HepG2 CAGA-GFP TGF-b/SMAD3 reporter, GFP fluorescence, 18 h; TGF-beta stimulated, 500 pg/mL final | Potency, µM (titrated, usually from 46.1 µM), for the others: at the top dose activity, negative = inhibition, most hits filed as inhibitors | hit rate 1.2% among 410,000 | AID 588855, 2011; also: % is scaled to controls: 0 for no effect and ±100 for the full control effect; nearly all actives have a fitted effect of over 65% in size
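TGF-beta reporter screen: HEPG2 CAGA-GFP, 1% FBS, 500 pg/mL TGF-beta final, 18 h; per-cell GFP summed per well; curves fitted and categorized by class.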
TDP1 cell CPT = qHTS for Inhibitors of human tyrosyl-DNA phosphodiesterase 1 (TDP1): qHTS in cells in presence of CPT. chicken DT40 Tdp1-/-;hTDP1 cells + 20 nM CPT, ATP luminescence, 48 h. Potency, µM (series often up to 46.2 µM), without a hit: at the top dose activity change, negative = growth inhibition, usual class: inhibitors. AID 686979, 2013. hit rate 12% among 420,000; also: % is scaled to controls: 0 for no effect and ±100 for the full control effect; nearly all actives have a fitted effect of over 55% in size
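Cell growth measured by CellTiter-Glo luminescence after a minimum 48 h, 37 C compound exposure with 20 nM CPT in Tdp1-knockout DT40 cells stably expressing hTDP1, seeded 400/well; qHTS titration format.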
ATXN2 expr inh = Primary qHTS for Inhibitors of ATXN expression; HEK-293 ATXN2-luciferase reporter, luminescence, 24 h; Potency, µM (top dose mostly 57 µM), for inactives: top-dose activity change, negative = inhibition, most hits filed as inhibitors; hit rate 0.72% among 360,000; AID 1745845, 2022; also: % is scaled to controls: 0 for no effect and ±100 for the full control effect; nearly all actives have a fitted effect of over 55% in size
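ATXN2-luciferase reporter cells (luciferase flanked by upstream and downstream ATXN2 gene portions) were treated 24 h at 37 °C with compounds at up to 57 uM. SteadyGlo luminescence gave expression; GF-AFC fluorescence gave viability.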
TDP1 cell noCPT = qHTS for Inhibitors of human tyrosyl-DNA phosphodiesterase 1 (TDP1): qHTS in cells in absence of CPT; DT40 Tdp1-/- hTDP1 cells, no CPT, ATP luminescence, 48 h; Potency, µM (highest dose often 46.2 µM), without a hit: top-dose activity change, negative = growth inhibition, hits mostly inhibitors; hit rate 15% among 420,000; AID 686978, 2013; also: % is scaled to controls: 0 for no effect and ±100 for the full control effect; nearly all actives have a fitted effect of over 55% in size
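DT40 Tdp1-/-;hTDP1 cells, no CPT (DMSO vehicle only), 400 cells/well; compounds pin-transferred; ≥48 hr, 37 °C; CellTiter-Glo 30 min RT dark, luminescence read.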
An asterisk follows results filed as active; i = inactive; ? = inconclusive; . = not tested or not shown; [ ] = another dose, or the depositor's remark. Calls follow the shape of the dose curve; as a rule, active = well fitted curve in the direction sought with a large enough effect; inconclusive = small, poorly fitted or top-dose-only effect, or another doubt; inactive = no such curve, though single readings can be large; an effect the other way counts as inactive or inconclusive. Potency is read from the fitted curve at half-maximal effect.

SMILES	S2 tox	HepG2 viability	TGFb inhibitor	TDP1 cell CPT	ATXN2 expr inh	TDP1 cell noCPT
CCN(CC)CCNCC(O)(c1ccc(Cl)cc1)c1ccc(Cl)cc1	i	-52%	?	?	1%	16µM*
CC(NC(=O)NC1CCCCC1)C(c1cccs1)N1CCN(c2ccccc2)CC1 (centres undefined)	?	-20%	5%	?	-2%	21µM*
CC[C@@H]1[C@H]2CCCC(=O)N3CC[C@@H](C[C@@H]1Nc1ccccc1)[C@@H]23	i	-8%	?	?	-7%	18µM*
COc1ccc2[nH]cc(CCNc3ccnc(-c4ccccc4C)n3)c2c1	.	.	.	21µM*	.	?
COc1ccc(S(=O)(=O)Nc2cccc3cccnc23)cc1	.	-33%	7.1µM*	.	.	.
COc1ccc(NC(=O)CNC(=O)Cn2c(C)cc3ccccc3c2=O)cc1OC	i	-12%	2%	13µM*	-17%	21µM*
Cc1ccc(C)c(N2CCN(CCCNC(=O)c3cnn(-c4ccccc4)c3C3CCN(C(=O)OC(C)(C)C)CC3)CC2)c1	.	-20%	0%	6.5µM*	.	4.6µM*
CCN(CC)c1cc2c(cc1F)c(=O)c(S(=O)(=O)c1ccccc1)cn2C	?	4%	-2%	-28%	-8%	?
CC1CN(CCNC(=O)C2CCCc3c2[nH]c2ccccc32)Cc2ccccc2O1 (centres undefined)	i	.	.	18%[9.04 µM]	.	?
Cn1c(NCc2ccc(Cl)cc2)nc2ccccc21	i	-34%	-7%	?	32%[11.3 µM]	15µM*
COc1ccc(OC2C(=O)N(Cc3ccc(F)cc3)C2c2cc(OC)c(OC)c(OC)c2)cc1 (centres undefined)	i	-9%	-1%	?	-11%	23µM*
COc1ccc(C(=O)OCC(=O)NC2CC2)cc1F	i	-13%	0%	10%	-4%	4%
CN(C)S(=O)(=O)c1cccc(C(=O)N(Cc2ccc(F)cc2)Cc2ccco2)c1	i	-18%	-4%	?	-13%	?
O=C(CN1CCC(Cc2ccccc2)CC1)NCCc1ccc(F)cc1	i	-3%	?	2%	-19%	-28%
COc1ccc(C[C@H]2CN3C(=NC[C@@H]3Cc3ccccc3)N2CCNC(=O)c2ccc(C)c(Br)c2)cc1	.	13µM*	?	23µM*	22µM*	21µM*
Cc1cc2ccccc2n1CCNC(=O)C1CCCC1	?	2%	5%	-3%	16%	?
C[C@@H](CN1C2=NC[C@H](Cc3ccccc3)N2C[C@H]1Cc1ccc(O)cc1)NC(=O)CCC1CCCCC1	22µM*	-104%	?	7.3µM*	28µM*	12µM*
Cc1ccc(C(=O)Nc2ccccc2N2CCCCC2)o1	i	-25%	-14%	26µM*	-17%	?
O=C(c1cc2ccccc2oc1=O)N(Cc1cccs1)CC1CCCO1 (centres undefined)	i	-4%	-7%	?	-3%	?
COc1cc(OC)cc(C(=O)N2CC(=O)Nc3ccc(Cl)cc3C2c2ccccc2)c1 (centres undefined)	?	-16%	?	?	4%	?
COc1ccccc1N(CC(=O)Nc1ccccc1F)S(C)(=O)=O	i	18%	5%	-11%	5%	-9%
O=S(=O)(NCCS(=O)(=O)N1CCN(c2ccc(F)cc2)CC1)c1ccc(F)cc1	i	5%	9%	-17%	.	-25%
CCOC(=O)c1c(NC(=O)C(C)NCc2ccco2)sc2c1CCC(C)C2 (centres undefined)	i	1%	-22%	?	-17%	21µM*
COC(=O)c1ccccc1NC(=O)c1cccc(COc2ccccc2Cl)c1	i	-3%	13%	9.2µM*	-36%	8.2µM*
Cc1cc(-n2c(C)cc(C(=O)COc3ccc(Cl)cc3C(N)=O)c2C)no1	i	13%	-4%	?	6%	?
SMILES	S2 tox	HepG2 viability	TGFb inhibitor	TDP1 cell CPT	ATXN2 expr inh	TDP1 cell noCPT
CCOc1ccsc1C(=O)NNC(=O)c1ccco1	i	-19%	-16%	-3%	-10%	5%
Cc1cc(=O)oc2cc(OCC(=O)Nc3c(C)n(C)n(-c4ccccc4)c3=O)c(Cl)cc12	i	-4%	7%	-13%	0%	-10%
CCc1ccc(OCCOCCN2CCN(C)CC2)cc1	i	2%	-9%	-16%	.	?
CCOc1ccc(-c2cnc3n2CCCCC3)cc1	i	0%	5%	?	-8%	-25%
O=[N+]([O-])c1nn(-c2ccc3c(c2)OCCO3)n(O)c1=NC1CCCCCC1	i	-14%	-25%	?	1%	-26%
Cc1ccc(NNC(=O)Nc2ccc(Cl)cc2)nn1	i	3%	-11%	21µM*	3%	?
CC(C)(C)OC(=O)N(Cc1ccccc1)Cc1ccccc1OCc1cccc(NC(=O)C2CC2)c1	i	-5%	-4%	?	29%	?
CC1(C)Cc2c(ccc3ccccc23)/C(=C/C(=O)N2CCCCC2)N1	i	-1%	?	16µM*	-37%	15µM*
CCC(=O)c1ccc(N2CCOCC2)c(F)c1	i	-9%	2%	-6%	-22%	-3%
Cc1cccc(NC(=O)CSc2nncn2N)c1C	i	-3%	-10%	8%	.	-3%
Cc1ccccc1CNC(=O)c1ccc2nc(C(C)C)oc2c1	.	-3%	2%	-29%	.	-22%
CCC(Sc1nc2n[nH]c(C)c2c(=N)n1-c1ccc(Br)cc1)C(=O)N(CC)CC (centres undefined)	.	-23%	?	18µM*	.	15µM*
O=C1/C(=C/c2cccnc2)Sc2ccccc21	i	-95%	?	26µM*	15%	?
CCn1c(SCc2ccccc2C)nc(=O)c2c(C(=O)OC)cc(C3CC3)nc21	.	-51%	?	12µM*	.	15µM*
COc1ccc(C)cc1S(=O)(=O)NCC(c1ccc(N(C)C)cc1)N1CCc2ccccc21 (centres undefined)	i	-11%	-28%	?	14%	?
COc1ccccc1NC(=O)C1=C(C)Nc2nnnn2C1c1ccc(C(F)(F)F)cc1 (centres undefined)	i	-30%	0%	.	0%	.

Source: PubChem BioAssay (National Center for Advancing Translational Sciences (NCATS))
